Reference: PubChem BioAssay AID485341 (National Center for Advancing Translational Sciences (NCATS), 2010)
The campaign covered roughly 330,000 compounds. About 1,700 (0.52%) were called active. Calls come from the whole dose curve; as a rule, active = well fitted inhibition curve with a large enough effect; inconclusive = small, poorly fitted or top-dose-only effect; inactive = no such curve, though single readings can be large or run the other way. Only a selection was taken, and actives are over-represented in it overall.
Note: nearly all actives have a fitted effect of over 20% in size.
Potency is the fitted concentration of half-maximal effect.
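Throughout, for activity change, negative = inhibition: plate controls were no compound for no effect and no enzyme for full effect.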

What follows are compounds tested against Beta-lactamase (Escherichia coli (strain K12)) (UniProt P00811) (assay: qHTS Inhibitors of AmpC Beta-Lactamase (assay without detergent)). Details: AmpC nitrocefin hydrolysis, absorbance 480 nm, 0.0001% Triton; series mostly up to 57.1 µM; activity change, negative = inhibition: at the top concentration.
Chain of Beta-lactamase (Escherichia coli (strain K12)) (P00811 whole entry, looked up): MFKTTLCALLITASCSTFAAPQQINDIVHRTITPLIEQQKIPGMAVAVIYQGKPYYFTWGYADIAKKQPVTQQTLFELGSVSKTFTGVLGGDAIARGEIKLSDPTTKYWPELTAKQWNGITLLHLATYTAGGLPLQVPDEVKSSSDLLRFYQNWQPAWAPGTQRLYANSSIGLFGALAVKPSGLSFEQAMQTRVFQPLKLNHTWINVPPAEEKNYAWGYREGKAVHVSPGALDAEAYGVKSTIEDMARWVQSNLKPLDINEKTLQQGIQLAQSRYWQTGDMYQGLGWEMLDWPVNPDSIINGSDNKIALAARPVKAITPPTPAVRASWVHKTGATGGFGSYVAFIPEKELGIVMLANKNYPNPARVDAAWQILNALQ
Procedure, shortened: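 20 mM phosphate pH 7.0 + 0.01% (detergent screen) or 0.0001% Triton X-100; 5.3 nM AmpC reagent; cpd preinc 15 min RT; nitrocefin (800 uM stock) to start; A480 q20 s × 4 min; Activity was normalised to no-enzyme and no-compound control wells.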
`Cn1c2c(c(=O)n(C)c1=O)C(c1cccc([N+](=O)[O-])c1)Nc1ccccc1O2` (stereo not drawn) was tested, and the “activity change, negative = inhibition” value was -8.07% (inactive).
For `COc1ccc(-c2cc(C(=O)N(C)CC(=O)Nc3ccccc3Cl)c3ccccc3n2)cc1OC`, the “activity change, negative = inhibition” value was 86.4% (inactive).
For `COc1ccc(NS(=O)(=O)c2cc(NC(=O)CC(=O)c3ccc([N+](=O)[O-])cc3)ccc2C)cc1`, the Potency was 15.8 µM (active).
`O=C(COC(=O)/C=C/c1cccs1)NC1CCCCC1` was tested, and the “activity change, negative = inhibition” value was -10.1% (inactive).
With `COC(=O)C(C)NC(=O)COc1ccc2ccccc2c1` (stereo not drawn) the “activity change, negative = inhibition” value was -18.4% (inactive).
In the case of `CCOC(=O)c1sc(NC(=O)CSc2n[nH]c(CC)n2)nc1C`, the “activity change, negative = inhibition” value is reported as -18.1% (inactive).
`Cc1[nH]c2ccccc2c1CCN(Cc1cccs1)C(=S)NC(C)(C)C` was tested, and the “activity change, negative = inhibition” value was -0.689% (inactive).
`CC(=O)C1C(c2cccc(Oc3ccccc3)c2)NC(=O)NC1(O)C(F)(F)F` (stereo not drawn) was tested, and the “activity change, negative = inhibition” value was 6.25% (inactive).
In the case of `COc1ccccc1C(=O)NCC(=O)OCC(=O)Nc1nnc(-c2ccccc2)o1`, the “activity change, negative = inhibition” value is reported as -23.1% (inactive).
`Cn1c(=O)n(C)c2cc(NS(=O)(=O)c3ccc(F)cc3)ccc21` was tested, and the activity change, negative = inhibition was -28.5% [at 2.29 µM] (inactive).
For `COc1ccc(-c2nc(CCNC(=O)c3ccc(Br)o3)cs2)cc1`, the Potency was 44.7 µM (active).
For `CCOC(=O)N1CCN(C(=O)CSc2nc(C)nc3c2c(=O)n(C)c(=O)n3C)CC1`, the “activity change, negative = inhibition” value was -9.25% (inactive).
`COC(=O)Nc1ccc(S(=O)(=O)N2CCN(CCN3C(=O)C4C5C=CC(C5)C4C3=O)CC2)cc1` (stereo not drawn) was tested, and the “activity change, negative = inhibition” value was 47.2% (inactive).
For `CCCCN(C(=O)C1CCC1)c1c(N)n(Cc2ccccc2)c(=O)[nH]c1=O`, the “activity change, negative = inhibition” value was -7.77% (inactive).
For `COc1ccccc1N(CC(=O)Nc1ccc(C(F)(F)F)cc1)S(C)(=O)=O`, the “activity change, negative = inhibition” value was 41.8% (inactive).
In the case of `CC[N+]1(CC)CC2=Cc3ccccc3CC2C1` (stereo not drawn), the “activity change, negative = inhibition” value is reported as -10.4% (inactive).
`CC(C)N(C(=O)CSc1nnc(NC2CC2)s1)c1ccccc1` was tested, and the “activity change, negative = inhibition” value was -17.1% (inactive).
In the case of `Cc1nn(Cc2ccc(F)cc2)c(C)c1NC(=O)c1cccnc1Cl`, the “activity change, negative = inhibition” value is reported as -7.61% (inactive).
For `O=C1CCC(=O)N(c2ccccc2)N1`, the “activity change, negative = inhibition” value was 0.2% (inactive).
`CCN=C1SC(CC(=O)Nc2ccc(C)cc2)C(=O)N1CC` (stereo not drawn) was tested, and the “activity change, negative = inhibition” value was 2.59% (inactive).
With `O=C(CCN1C(=O)C2C3CCC(C3)C2C1=O)Nc1ccc(Cl)cc1Cl` (stereo not drawn) the “activity change, negative = inhibition” value was 15.2% (inactive).
`COc1ccc(NC(=O)c2sccc2SCC#N)cc1` was tested, and the Potency was 4.47 µM (active).
For `Cn1cccc1Cc1nnc(SCC(=O)NCc2ccc3c(c2)OCO3)n1CCc1ccccc1`, the “activity change, negative = inhibition” value was 66.4% (inactive).
With `COc1cccc(OC)c1C(=O)Nc1c(C(=O)N2CCN(c3ccccn3)CC2)oc2ccccc12` the “activity change, negative = inhibition” value was 100% (inactive).
In the case of `COC(=O)C1=C(Nc2ccc(C)cc2)C=C(C)C(C(=O)OC)C1c1ccc(F)cc1` (stereo not drawn), the “activity change, negative = inhibition” value is reported as -25.5% (inactive).
For `Cc1ccccc1Nc1nnc(SCC(=O)c2cc3ccccc3o2)s1`, the “activity change, negative = inhibition” value was -49.2% (inactive).
With `COc1ccccc1CNC(=O)C1CCCN(S(=O)(=O)c2cccc3cccnc23)C1` (stereo not drawn) the Potency was 22.4 µM (active).
For `OCCNCCOc1ccc(Cl)c(Cl)c1`, the “activity change, negative = inhibition” value was -15.5% (inactive).
